This passage reports Potency and activity change, positive = activation results from PubChem BioAssay AID1458 (National Center for Advancing Translational Sciences (NCATS), 2008).

About 5,900 (2.8%) of roughly 210,000 compounds were called active. Where a call stands in place of a potency, no number is given. Roughly 5% stayed inconclusive and do not appear here. This is one part of a sample in which actives are shown more often than they occur. Calls follow the shape of the dose curve; as a rule, active = well fitted activation curve with a large enough effect; inconclusive = small, poorly fitted or top-dose-only effect; inactive = no such curve, though single readings can be large or run the other way.
Potency is read from the fitted curve at half-maximal effect.

A short description of the assay: qHTS Assay for Enhancers of SMN2 Splice Variant Expression. Also: nearly all actives have a fitted effect of over 55% in size. The note with it: HEK293 SMN2-luciferase splicing reporter, luminescence, 30-36 h; series mostly up to 46.1 µM. In a few lines: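 HEK293 cells carry an SMN2 minigene-luciferase reporter in which exon 7 inclusion puts luciferase in frame. Cells were seeded at 2000 cells/well, attached for 10-12 hours, then exposed to compounds for 30-36 hours at 37C before ONE-Glo luminescence.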
(In general: In qHTS, concentration-response curves come from the screen itself.)
Consider `N#Cc1ccc(OCc2nnc(-c3ccc([N+](=O)[O-])cc3)o2)cc1`, for which the Potency entry was “inactive”. In the case of `COc1ccccc1NC(=O)c1ccc(C)s1`, the Potency was 12.6 µM (active).

`CS(=O)(=O)N(C(=O)NC(=O)NC1CCS(=O)(=O)C1)C1CCCCC1` (stereo not drawn): the Potency entry is “inactive”. For `O=C(NNC(=S)Nc1ccc(Br)cc1Cl)c1ccco1`, the Potency was 12.6 µM (active). For the compound `COc1ccc(-c2nn(-c3ccccc3)cc2/C=C\C(=O)Nc2ccc(C(=O)O)cc2)cc1`, the Potency entry is “inactive”. Take `COc1ccc(-c2nc3c(c4c2C[C@H](c2ccccc2)OC4)CN(S(=O)(=O)c2c(C)noc2C)CC3)c(C)c1`: the activity change, positive = activation was -6.74% [at 9.22 µM] (inactive). Turning to `Cc1ccc(-c2cn3cc(C)ccc3n2)cc1`, the Potency result is “inactive”. As for `COc1ccc(NC(=O)CSc2nc(C)cs2)cc1`, the Potency entry is “inactive”. The same measure, in the same setting: for `Cc1c(-c2ccccc2)n[nH]c1C(=O)N=Nc1c(O)[nH]c2ccccc12` the value was 20 µM (active); for `COc1ccc(CNC(=O)CC2Oc3ccc(C)cc3NC2=O)cc1` (stereo not drawn), “inactive”.

As to `Cc1ccc2nc(CC(=O)c3ccc4ccccc4c3)c(=O)[nH]c2c1`, the activity change, positive = activation was -3.77% [at 9.22 µM] (inactive). `CCNS(=O)(=O)c1cc(-c2nnc(Nc3cccc(C(F)(F)F)c3)c3ccccc23)ccc1C`: the Potency result was “inactive”.

As for `CCSc1nnc(NC(=O)Cc2ccccc2OC)s1`, the Potency entry is “inactive”. Turning to `Cc1nn(-c2ccc([N+](=O)[O-])cc2)c(N)c1-c1ccccc1`, the Potency is 10 µM (active). On to `COc1ccc(/C=N/S(=O)(=O)c2ccccc2)cc1OC`, for which the Potency result is “inactive”. On to `COc1ccc(N/N=C2/CCCCC2=O)cc1`, for which the Potency result was “inactive”. In the case of `CCC(=O)NC(=Nc1nc2ccccc2s1)NC(=O)CC`, the Potency is 10 µM (active). In the case of `CC(=O)c1sc(NC(=O)C2=NN(c3ccccc3)C(=O)CC2)nc1C`, the Potency result was “inactive”.

Regarding `COC(=O)c1c(NC(=O)c2cc(=O)c3c(C)cc(C)cc3o2)sc2c1CCCC2`, the Potency entry was “inactive”. Regarding `CCSc1nnc(NC(=O)c2ccc(C)cc2)s1`, the Potency is 14.1 µM (active). Turning to `O=C(NCCCN1CCN(c2cccc(Cl)c2)CC1)c1nnc(Cc2ccc(F)cc2Cl)o1`, the Potency result is “inactive”. On to `O=C(c1ccccc1F)N1CCC(c2nc3c(nnn3Cc3cccc(F)c3)c(=O)[nH]2)CC1`, for which the Potency entry is “inactive”. Turning to `Cc1cccc(NC(=O)Nc2nnc(-c3ccccc3)o2)c1`, the Potency result is “inactive”. Regarding `COc1ccc(OC)c(-c2csc(-c3c(N)c(C(=O)c4ccccc4)n4ccccc34)n2)c1`, the Potency result was “inactive”.

`CCCCn1cc(S(=O)(=O)c2ccc(OCC)cc2)c(=O)c2cc(OC)c(OC)cc21`: the Potency result is “inactive”. `CCOC(=O)C1CCCN(CC(=O)Nc2cc(C)c3c(=O)oc4ccccc4c3n2)C1` (stereo not drawn): the Potency entry is “inactive”. With `COc1ccc(/C=C/C(=O)N2CCCC2)cc1OC`, the Potency entry is “inactive”. Still for that read-out and setting: for `COc1ccc(CNC(=O)Cn2nnc(-c3ccccc3F)n2)cc1` the value was “inactive”; for `O=C1CC(c2nnc(Cc3ccc(Cl)cc3)o2)CN1c1ccccc1` (stereo not drawn), “inactive”. With `Cc1ccc(-n2nc3cc(C)c(NC(=O)c4cccnc4)cc3n2)cc1`, the Potency entry is “inactive”. `Cc1nn(CC(=O)O)c(=O)c2cc3cc(F)ccc3n12`: the Potency result is “inactive”. With `Cc1ccc(-n2c(C)cc(C(=O)CSc3nnc4ccccn34)c2C)cc1`, the Potency was 2.24 µM (active). Take `O=C(Nc1cccc(C(=O)N2CCCC2)c1)c1ccccc1`: the Potency result is “inactive”. Still for that read-out and setting: for `COc1cccc(CNC(=O)c2ccc3c(Cl)c4c(nc3c2)CCCC4)c1` the value was “inactive”. Take `N#C/C(=C\c1ccccc1F)c1nc2ccccc2c(=O)[nH]1`: the Potency result is “inactive”. For the compound `CCOC(=O)c1c(NC(=O)c2cc(CC)on2)sc(C(C)=O)c1C`, the Potency entry is “inactive”. Regarding `COc1ccccc1OCCNC(=O)c1cc([N+](=O)[O-])cc([N+](=O)[O-])c1`, the Potency entry was “inactive”.

As for `CCN(C(=O)c1sc2cc(OC)ccc2c1Cl)c1ccccc1`, the Potency result was “inactive”. In the case of `Cc1nc(-c2ccc(NC(=O)c3cccs3)cc2)cs1`, the Potency was 3.16 µM (active). In the case of `Brc1ccc2c(c1)NC(c1cccnc1)=NC(c1ccccc1)=N2`, the Potency result was “inactive”. On the same count and under the same terms, the value for `CCCCC(CC)CNC(=O)C1CCN(S(=O)(=O)c2cccc3nsnc23)CC1` (stereo not drawn) was “inactive”. As to `CCN(CC)c1ccc(C2C(C(N)=O)=C(C)Nc3nc(SCc4ccccc4)nn32)cc1` (stereo not drawn), the Potency result was “inactive”.

Consider `Oc1ccccc1-c1nc(/C=C/c2ccc(F)cc2)no1`, for which the Potency entry is “inactive”. With `CCOc1ccccc1C(=O)NC1(C(F)(F)F)C(=O)Nc2c1c(=O)[nH]c(=O)n2-c1ccc(F)cc1` (stereo not drawn), the Potency result is “inactive”.

Take `CCCN1CN=C(NS(=O)(=O)c2ccc(NC(C)=O)cc2)NC1`: the Potency result was “inactive”. On to `Cc1cccc(NC(=O)c2ccccc2NC(=O)C(C)(C)C)n1`, for which the Potency entry is “inactive”. For `COc1ccccc1C(=O)CSc1cccc[n+]1[O-]`, the Potency entry is “inactive”. As to `O=C(c1ccc(F)cc1)N1CCCC(c2nc(-c3cccs3)no2)C1` (stereo not drawn), the Potency entry was “inactive”.

Take `COc1ccc(-c2csc(Nc3ccccn3)n2)cc1`: the Potency was 2.24 µM (active).

Take `COC(=O)c1cc(NC(=O)CC2C(=O)NCCN2C(=O)c2ccc(F)cc2)cc(C(=O)OC)c1` (stereo not drawn): the Potency was 10 µM (active). For `c1ccc(C2=Nc3cccc4cccc(c34)N2)cc1`, the Potency entry was “inactive”.

As to `Cc1ccc(C(=O)CS(C)(=O)=O)cc1`, the Potency entry is “inactive”. For `CCC(C(=O)Nc1cccc(Cl)c1C)n1nc(-c2ccc(C)cc2)ccc1=O` (stereo not drawn), the Potency entry is “inactive”. The same measure, in the same setting: for `Cc1cc2nc(SCCN3CCOCC3)[nH]c2cc1C` the value was 14.1 µM (active); for `COc1cccc2sc(NNC(=O)c3nc4ccccc4s3)nc12`, “inactive”.

As to `COc1ccc(C2=CC(c3ccccc3Cl)n3nc(-c4ccc(Cl)cc4)nc3N2)cc1` (stereo not drawn), the Potency entry is “inactive”. Consider `O=C(Nc1ccc2c(c1)OCCO2)c1ccc(Cl)c(S(=O)(=O)N2CCCCC2)c1`, for which the Potency entry was “inactive”. Same read-out and setting: the value for `O=C(CCSc1ccccc1)N1CCN(c2ccccc2F)CC1` was 11.2 µM (active); that for `CCC1CCCCN1S(=O)(=O)c1ccc(NC(=O)c2cc(=O)c3ccccc3o2)cc1` (stereo not drawn) was “inactive”; that for `C/C=C(\C)C(=O)OC1C(OC(=O)C2(C)OC2C)c2cc3ccc(=O)oc3cc2OC1(C)C` (stereo not drawn) was “inactive”. As to `O=C(CCn1c(=O)c2ccccc2n(Cc2ccc(Cl)cc2)c1=O)NCc1ccc2c(c1)OCO2`, the Potency result was “inactive”. `COc1ccc(-n2ncc3c(N4CCc5ccccc54)ncnc32)cc1`: the Potency is 5.62 µM (active). Same read-out and setting: the value for `O=C(Nc1cccnc1Cl)c1cc(-c2cccc(Cl)c2)on1` was “inactive”. Regarding `CCOC(=O)c1ccc(NC(=O)c2ncn(-c3ccccc3)n2)cc1`, the Potency entry is “inactive”. Regarding `Nc1ccc(C(=O)NCc2ccccc2)cc1`, the Potency result is “inactive”. On to `COCCCNC(=O)c1c(NC(=O)c2cc(=O)c3cc(C)c(C)cc3o2)sc2c1CCCC2`, for which the Potency entry is “inactive”. Regarding `NC(=NC(=O)c1ccccc1)N1CCOCC1`, the Potency entry was “inactive”.

With `Cc1ccn(-c2cccc(-n3ccc(C)n3)n2)n1`, the Potency was 7.94 µM (active). Same read-out and setting: the value for `Cc1ccc(C)n1-c1nnc(N2CCC(C(=O)NCc3ccc(F)cc3)CC2)s1` was “inactive”; that for `COc1ccc(C(=O)CSc2nnc(COc3ccccc3)n2Cc2ccco2)cc1` was “inactive”. With `CCOC(=O)c1ccc(NC(=O)CC2C(=O)N(c3cccc(OC)c3)C(=O)N2C2CCCCC2)cc1` (stereo not drawn), the Potency result was “inactive”. On the same count and under the same terms, for `CCCOc1cc(C)c(S(=O)(=O)n2nnc3ccccc32)cc1C` the value was “inactive”; for `CS(=O)(=O)NCc1ccc(C(=O)NCc2ccccc2)cc1`, “inactive”. Consider `COc1cc(/C=C2/C(=O)ON=C2C)ccc1OCc1cccc(F)c1`, for which the Potency was 12.6 µM (active). With `O=C(NCN1CCN(CCO)CC1)c1cnccn1`, the Potency result was “inactive”. For the compound `O=C(c1ccc2c(c1)N(Cc1ccccc1F)C(=O)c1ccccc1S2(=O)=O)N1CCOCC1`, the Potency entry is “inactive”. With `COc1ccc(Nc2nc(-c3ccccc3)cs2)cc1`, the Potency is 10 µM (active). As for `CC(=O)Nc1ccc(NC(=O)CSc2nnc3c4cc(Br)ccc4n(C)c3n2)cc1`, the Potency result was “inactive”. The same measure, in the same setting: for `O=c1c(O)c(Br)ccc2c(Br)c(O)c(O)c(O)c12` the value was “inactive”. With `Cc1cc(C)c2oc(C(=O)Nc3ccc(S(=O)(=O)N(C)c4ccccc4)cc3)cc(=O)c2c1`, the Potency result is “inactive”. Consider `CCOc1ccc(NC(=O)CSc2c3c(nc4ccccc24)CCCC3)cc1`, for which the Potency entry was “inactive”. The same measure, in the same setting: for `O=C(COc1ccc(Cl)cc1)Nc1ccc(-c2nc3cc(Cl)ccc3o2)c(O)c1` the value was “inactive”; for `Clc1ccc2nc(CSc3ccccc3)cn2c1`, 3.16 µM (active). `COc1ccc(-c2csc(N3CCN(Cc4ccc5c(c4)OCO5)CC3)n2)cc1`: the Potency result was “inactive”.

On to `CCOc1cc(C)c(Cl)cc1S(=O)(=O)n1nnc2ccccc21`, for which the Potency was 17.8 µM (active). On to `Cc1c(NS(=O)(=O)c2ccc(Cl)cc2)c(=O)n(-c2ccccc2)n1C`, for which the Potency result is “inactive”.

As for `O=C(CSc1nnc(-c2ccc([N+](=O)[O-])cc2)o1)Nc1ccccn1`, the Potency is 3.16 µM (active). Consider `CC1CCN(S(=O)(=O)c2ccc3c(c2)N(CC(=O)NCc2ccccc2Cl)C(=O)CO3)CC1`, for which the Potency result was “inactive”. In the case of `CC1=C(C(N)=O)C(c2ccc3c(c2)OCO3)n2nc(-c3cccc(C)c3)nc2N1` (stereo not drawn), the Potency entry is “inactive”. As to `Cc1nc2nc(SCC(=O)N(Cc3ccccc3)C(C)C)nn2c(C)c1Cc1ccccc1Cl`, the Potency entry was “inactive”. `c1ccc(CSc2nnc(-c3ccco3)c(-c3ccco3)n2)cc1`: the Potency entry was “inactive”. Take `CCCCn1c(CNC(=O)C23CC4CC(CC(C4)C2)C3)nnc1SCC(=O)Nc1ccc(C)cc1`: the Potency entry was “inactive”. The same measure, in the same setting: for `CCN(CC)c1cc(NC2CCCCC2)c2c3c(onc13)-c1ccccc1C2=O` the value was “inactive”; for `CCOC(=O)/C(C#N)=C/c1ccc(OCC(=O)Nc2ccccc2)c(OC)c1`, “inactive”. Same read-out and setting: the value for `CCSc1ccccc1C(=O)Nc1ccc2c(c1)OCO2` was “inactive”. As for `CCOc1ccc2nc(N3CCC(C(=O)Nc4cc(C)ccc4C)CC3)sc2c1`, the Potency result was “inactive”. Turning to `CCOC(=O)c1cc2c(=O)n3ccccc3nc2n(CC2CCCO2)c1=NC(=O)c1ccccc1F` (stereo not drawn), the Potency entry is “inactive”. Same read-out and setting: the value for `CCOc1ccc(CCNC(=O)CN(c2ccc(C)cc2)S(=O)(=O)N(C)C)cc1OCC` was “inactive”; that for `CCc1ccccc1NC(=O)CSc1nnc(-c2ccncc2)o1` was “inactive”; that for `CCc1nnc(NC(=O)c2cccs2)s1` was “inactive”.

For the compound `COc1ccc(C(=O)Nc2ccc(CN3CCOCC3)cc2)cc1`, the Potency entry was “inactive”. Same read-out and setting: for `O=C(Nc1nc2ccccc2s1)c1ccc2c(c1)OCO2` the value was 0.355 µM (active); for `O=C(CSc1nnc(-c2ccco2)n1Cc1ccccc1)NC(=O)NCc1ccco1`, “inactive”.
